High-throughput results from PubChem BioAssay.
Only some compounds are listed: those with a hit (about 0.82% of all), similar ones and a draw of the others.
RTF Ca sens inh – cardiac RTF calcium sensitivity inhibitors, primary screen, biochemical, IANBD-TnC fluorescence, EC70 calcium | AID 493244, 2011 | IANBD-labeled cardiac RTF, Ca2+ fluorescence | inhibition, % at 7.15 µM | 340,000 tested, 0.12% active;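 active = inhibition above the mean inhibition of all tested compounds plus 3 SD, cut at about 17% in these data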;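 also: assay run at fixed EC70 calcium of 1.6 mM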
LANA DNA inh – inhibitors of KSHV C-LANA binding to DNA, primary screen, biochemical, fluorescence polarization, FAM-LBS DNA, MBP-C-LANA, single point | Kaposi's sarcoma herpesvirus LANA C-terminal domain (residues 932-1162) DNA binding | inhibition, % at 9 µM | 340,000 tested, 0.078% active | AID 504423, 2011;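 active = highest replicate inhibition at or above 60% at 9 µM, even if other replicates fall short; inactive = all replicates below 60% inhibition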;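 also: 0% = neutral control wells and 100% = 4 µM acridine orange control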
cardiac RTF act – cardiac RTF calcium sensitivity activators, primary screen, biochemical, IANBD-TnC fluorescence, EC20 calcium; Troponin I, cardiac muscle (Homo sapiens) + Troponin T, cardiac muscle (Homo sapiens) + …; IANBD-labeled TnC RTF fluorescence at EC20 calcium; 0% EC20 calcium, 100% full calcium; activation, % at 7.2 µM; 340,000 tested, 0.24% active;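 active = activation above the mean over all tested compounds plus 3 SD, cut at about 30% in these data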;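 also: rise in fluorescence read as greater calcium sensitivity of cardiac thin filaments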
eLon inh – inhibitors of E. coli Lon protease, primary screen, biochemical, fluorescence polarization; P0A9M0; purified E. coli Lon protease; inhibition, % at 7.94 µM; 360,000 tested, 0.42% active; in the data active = inhibition above about 13%, passing the limit was not always enough;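 also: 0% = enzyme with probe and DMSO and 100% = no enzyme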
Target sequence (P0A9M0 whole entry, looked up): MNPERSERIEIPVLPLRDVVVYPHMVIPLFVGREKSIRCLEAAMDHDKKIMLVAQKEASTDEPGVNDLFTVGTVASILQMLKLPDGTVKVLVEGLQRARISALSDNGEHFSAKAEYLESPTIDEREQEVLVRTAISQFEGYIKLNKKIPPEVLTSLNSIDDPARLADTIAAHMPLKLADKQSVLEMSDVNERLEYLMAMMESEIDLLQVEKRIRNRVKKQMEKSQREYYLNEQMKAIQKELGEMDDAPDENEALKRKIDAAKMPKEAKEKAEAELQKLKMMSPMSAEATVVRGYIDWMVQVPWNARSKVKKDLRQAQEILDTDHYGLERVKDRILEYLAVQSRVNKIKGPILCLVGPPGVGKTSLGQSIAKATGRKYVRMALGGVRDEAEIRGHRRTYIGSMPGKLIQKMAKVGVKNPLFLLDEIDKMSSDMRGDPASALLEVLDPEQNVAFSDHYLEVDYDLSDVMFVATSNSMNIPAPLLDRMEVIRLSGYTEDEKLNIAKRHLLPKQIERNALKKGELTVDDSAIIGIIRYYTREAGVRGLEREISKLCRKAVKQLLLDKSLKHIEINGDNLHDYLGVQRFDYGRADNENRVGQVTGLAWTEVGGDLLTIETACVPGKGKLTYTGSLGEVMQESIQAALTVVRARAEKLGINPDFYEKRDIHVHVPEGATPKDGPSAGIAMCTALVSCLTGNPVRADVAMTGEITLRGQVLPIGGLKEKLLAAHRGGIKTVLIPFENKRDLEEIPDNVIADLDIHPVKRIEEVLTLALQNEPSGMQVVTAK
Keap1-Nrf2 PPI – Keap1-Nrf2 protein-protein interaction inhibitors, primary screen, biochemical, fluorescence polarization, single point | Keap1 Kelch-Nrf2 peptide fluorescence polarization, 1536-well | inhibition, % at 9.4 µM | 340,000 tested, 0.15% active | AID 504523, 2011; in the data active = inhibition above about 12%;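 also: human Keap1 Kelch domain with fluorescein labeled Nrf2 9mer peptide probe; 0% = neutral control wells and 100% = peptide positive control; higher means more block of Keap1 binding to Nrf2 peptide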
* hit, by the source's call; i = inactive; · = no result given.

SMILES | RTF Ca sens inh | LANA DNA inh | cardiac RTF act | eLon inh | Keap1-Nrf2 PPI
Cc1c(C(=O)NCc2ccc3c(c2)OCCO3)sc(=O)n1Cc1ccccc1C(F)(F)F | · | · | · | -6 | ·
CC1C(=O)N2CCCc3cc(NC(=O)C(=O)NCCCc4ccccc4)cc1c32 (stereo not given) | -8 | -2 | -11 | -4 | -2
CCOC(=O)/C(C#N)=C\c1ccc(N2CCN(C/C=C/c3ccccc3)CC2)cc1 | -70 | 1 | 76* | -97 | -8
CCOc1ccc(Cl)cc1S(=O)(=O)N1CCC(C(=O)NCc2ccncc2)CC1 | -14 | 0 | 6 | 3 | 2
O=C(CS(=O)(=O)c1ccccc1)Nc1ccc(S(=O)(=O)Nc2ncccn2)cc1 | -6 | 0 | 2 | 0 | -4
O=C1c2ccccc2NC(c2cn[nH]c2-c2ccc(Cl)cc2)N1O (stereo not given) | -9 | 8 | 5 | 13 | 12*
CC1=[N+](C)N(c2ccccc2)C(=O)C1N=C/C=C/c1ccccc1 (stereo not given) | -1 | 71* | -6 | 0 | -5
CC(C)OCc1ccc(C(=O)N2CCN(CC(=O)N3CCCC3)CC2)cc1 | -4 | -1 | -1 | 0 | -2
CN(C)c1ccc(/C=C/C(=O)c2ccc3c(c2)OCO3)cc1 | -104 | 3 | 92* | i | -113
Cc1nnc(-n2ncc(C#N)c2N)c2nn(-c3cccc(Cl)c3)c(C)c12 | -2 | 3 | -4 | -10 | -4
CCN(CC)c1ccc(/C=C(\C#N)C(=O)c2ccc(Br)cc2)cc1 | -488 | 6 | 559* | i | -19
COc1ccccc1/C=C/C=C1\Oc2c(ccc(O)c2CN2CCN(CCO)CC2)C1=O | -222 | -1 | 239* | -157 | -148
Nc1ccc2nc(CCc3ccccc3)[nH]c2c1 | -2 | -1 | 0 | 0 | -3
CCN1CCN(CC(=O)Nc2cc(S(=O)(=O)N3CCCCC3)ccc2Cl)CC1 | 1 | 0 | 2 | -5 | 3
Cc1ccccc1OCC(=O)Nc1nnc(C2CCCC2)s1 | -6 | 1 | 1 | -4 | -2
COc1ccc(C(=O)/C=C/c2ccc(N(C)C)cc2)c(OC)c1 | -133 | -8 | 81* | -406 | -60
COC(=O)[C@]12CCCCC=C1N(CCC1=CCCCC1)C(=O)[C@H](CC(=O)N1CCN(C(=O)C3CC3)CC1)C2 | · | · | · | 1 | ·
CN1/C(=C\C=O)C(C)(C)c2ccccc21 | -20 | 0 | -3 | -2 | -2
Cc1cc(C(=O)NCCN2CCCCC2C)n(-c2ccccc2)n1 (stereo not given) | -4 | 3 | 12 | 2 | -1
Cc1ccnc(N/C=C(\C#N)c2nc(-c3cccc(Br)c3)cs2)c1 | -156 | 1 | 95* | -142 | -5
CN(C)c1ccc(/C=C2\SC(N3CCCCC3)=NC2=O)cc1 | -75 | 1 | 40* | -329 | -5
CCOC(=O)[C@]12CCCC=C1N(Cc1cccc3ccccc13)C(=O)[C@H](CC(=O)N1CCN(C(=O)C3CC3)CC1)C2 | · | · | · | -2 | ·
CCNCC(=O)N1c2ccccc2CCc2ccc(NC(C)=O)cc21 | -5 | 0 | 3 | 3 | -2
COc1ccc(N2CCN(CC(O)COCCOc3ccc(Br)cc3)CC2)cc1 (stereo not given) | -14 | -1 | 9 | -20 | 2
COc1cc(/C=C2\SC(=Nc3ccc(Cl)c(C(=O)O)c3)NC2=O)c(Br)c(Br)c1O | -135 | -55 | 70* | -482 | -92
SMILES | RTF Ca sens inh | LANA DNA inh | cardiac RTF act | eLon inh | Keap1-Nrf2 PPI
COc1ccc2c(CC(=O)Nc3ncc(C)s3)coc2c1 | -3 | 78* | -8 | -1 | 1
CN(C)c1ccc(/C=C/C(=O)c2ccc(O)cc2)cc1 | -119 | -20 | 72* | i | -97
Cc1nc(-n2[nH]c3c(c2=O)CCCC3)[nH]c(=O)c1Cc1ccccc1 | -28 | -2 | 33* | -133 | -24
CCN1/C(=C/c2ccc3cc(C)ccc3[n+]2CC)Sc2cc(C)c(C)cc21 | -193 | -39 | 36* | -163 | -6
O=S(=O)(O)c1cc(Cl)cc(N=Nc2ccc(O)cc2O)c1O | 15 | 84* | -30 | 122 | -2
C=CCC[C@@H](CCCCC)OC(=O)/C=C/[C@H](O)[C@@H](O)C[C@@H](O)CC=C | · | · | · | -1 | ·
CCOC(=O)Nc1ccc(NCc2ccc(F)cc2)nc1N | -67 | 17 | 72* | -74 | -6
CC(=O)N1C(=O)C(=C2C=C(C)OC(C)=C2)c2ccccc21 | -24 | 12 | 66* | -13 | 2
COc1ccc(/C=c2\s/c(=C/C(=O)c3ccc(C)cc3)[nH]c2=O)c(OC)c1 | -166 | 1 | 99* | i | 2
O=C(CCCCCCCC(=O)N1CCCCCC1)N1CCCCCC1 | 3 | 0 | 2 | -5 | -1
COc1ccccc1C(=O)NN(C)C1=NS(=O)(=O)c2ccccc21 | -2 | 2 | 60* | -11 | 2
CC(C)=CCC[C@H](C)C[C@@H]1CC2=C(C(=O)OC(C)(C)O2)[C@H](c2ccc(Cl)cc2)O1 | · | · | · | -7 | ·
Cc1cc(O)c(C=O)c2c1C(=O)Oc1c(CO)c(O)c3c(c1O2)C(O)OC3=O (stereo not given) | 30* | 118* | -29 | 72* | 47*
Nc1c(C(=O)C2CC2)sc2nc(-c3cccs3)cc(C(F)(F)F)c12 | -36 | -15 | 46* | -222 | -39
CN1C(=O)N(CC(=O)Nc2nccs2)C(=O)C12CCCCC2 | 7 | 1 | 0 | 0 | -6
Cn1nccc1NC(=O)Nc1cccc(Cl)c1Cl | 3 | -2 | 61* | 3 | -3
N#C/C(=C\c1ccc(N2CCCCC2)o1)C(=O)Nc1cccc(Br)c1 | -155 | -5 | 146* | i | -9
O=S(=O)(NCCN1CCOCC1)c1ccc(F)c(Cl)c1 | 0 | 2 | 6 | 2 | -1
CC1C/C(=C/c2cccn2C)C(=O)/C(=C/c2cccn2C)C1 (stereo not given) | -410 | -7 | 375* | -145 | -16
FC(F)c1nc2ccccc2[nH]1 | -2 | 0 | -2 | -7 | -4
O=C(Nc1ccc(F)cc1)Nc1nnc(-c2ccccc2)o1 | -2 | 0 | -4 | -4 | 2
Cc1cccc(NS(=O)(=O)c2cccc(C(=O)NCC(c3ccc(F)cc3)N3CCOCC3)c2)c1 (stereo not given) | -2 | 0 | -6 | 3 | 2
Cc1cc(O)c2c(c1O)C(=O)[C@]13C(=C2O)C(=O)[C@@H]2[C@@H](O)[C@H]1[C@@H]1[C@H](O)[C@H]3C(=O)C3=C(O)c4c(O)cc(C)c(O)c4C(=O)[C@]312 | 10 | 27 | 3 | 27* | -14
N#C/C(=C\c1ccccn1)c1nc2ccccc2s1 | -59 | -8 | 60* | -86 | -14
